Results filed as inconclusive are left out. Activity calls are given as the source filed them. The call rests on the fitted dose curve.
Target: Tyrosine-protein kinase ABL1 (Homo sapiens) (UniProt P00519)
Assay: ABL1 kinase (ABL1-N-HiBiT) SDR gain of signal screen - plus ATP
Excerpt: National Center for Advancing Translational Sciences (NCATS),
National Institute of Health (NIH), Maryland
Discovery and optimization of novel protein-binding ligands underlies many of the methods and applications of biology, drug discovery, clinical diagnostics, and environmental toxicology. Assays for detecting the interaction of, for example, a molecule with a macromolecular target also referred to here as the target of interest (TOI) is dependent on a compatible output technology. Depending on the nature and knowledge surrounding the TOI, whether a receptor, enzyme, regulatory subunit or scaffold, or a sequence-defined nucleic acid folded into a complex tertiary structure, assay strategies can vary widely.
Here we exploit ligand-biased changes in the structural dynamics of the target protein to control reporter alpha complementation allowing a non-competitive, non-functional, non-separation measure of ligand-target interaction.
Secondly, we show the specificity and sensitivity of the SDR for the Abelson tyrosine kinase (ABL1) compared to the serine/threonine protein kinase A, using an enriched chemical library of 128 compounds selected, in part, for activity annotated with ABL1 kinase activity using the Pharos database (3).
(1) A. S. Dixon et al., NanoLuc Complementation Reporter Optimized for Accurate Measurement of Protein Interactions in Cells. ACS Chem Biol 11, 400-408 (2016).
Chemistry & Biology, 19, 1060 - 1072 (2012).
(3) K. J. Kelleher et al., Pharos 2023: an integrated resource for the understudied human proteome. Nucleic Acids Res 51, D1405-D1416 (2023).
PROTOCOL TABLE (as described by Inglese J, Shamu CE and Guy RK. 2007)
SEQUENCE No. (e.g., 1, 2, 3, etc.); […] (e.g., C. elegans, Compounds, Incubation, Read, etc.); VALUE and DESCRIPTION.
1. Reagent. Dispense 4 uL ABL1-N-HiBiT enzyme per well at a final enzyme concentration of 10 nM in buffer with 50 uM ATP (SDR assay) into columns 2-48 of four replicate Greiner 1536-well white, solid bottom high base, medium plates per assay. Dispense respective buffer without enzyme at 4 uL/well in column 1 of assay plates using BioRaptr 2.
2. Compounds. Library compounds added at 23 nL/well by pin transfer. DMSO neutral control and imatinib positive control added at 25 nL/well, transfer by Mosquito dispenser.
3. Incubation. Incubate enzyme and compounds at room temperature for 30 min, protected from light.
4. Reagent. (SDR assay) Add 3 uL/well of Nano-Glo HiBiT reagent (Promega) to assay plates with ATP.
5. Incubation. (SDR assay) Incubate enzyme solution and HiBiT reagent at room temperature for 10 min, protect from light.
6. Detector. (SDR assay) Luminescence measured using CCD-based camera (ViewLux) with settings as follows: Exposure, 1 sec; Gain, High; Speed, Slow; Binning, 2X.
Inglese J, Shamu CE and Guy RK, Reporting data from high throughput screening of small molecule libraries, Nature Chemical Biology, 2007, 3(8): 438-441. doi.org/10.1038/nchembio0807-438.

Chain of Tyrosine-protein kinase ABL1 (Homo sapiens) (P00519 whole entry, looked up): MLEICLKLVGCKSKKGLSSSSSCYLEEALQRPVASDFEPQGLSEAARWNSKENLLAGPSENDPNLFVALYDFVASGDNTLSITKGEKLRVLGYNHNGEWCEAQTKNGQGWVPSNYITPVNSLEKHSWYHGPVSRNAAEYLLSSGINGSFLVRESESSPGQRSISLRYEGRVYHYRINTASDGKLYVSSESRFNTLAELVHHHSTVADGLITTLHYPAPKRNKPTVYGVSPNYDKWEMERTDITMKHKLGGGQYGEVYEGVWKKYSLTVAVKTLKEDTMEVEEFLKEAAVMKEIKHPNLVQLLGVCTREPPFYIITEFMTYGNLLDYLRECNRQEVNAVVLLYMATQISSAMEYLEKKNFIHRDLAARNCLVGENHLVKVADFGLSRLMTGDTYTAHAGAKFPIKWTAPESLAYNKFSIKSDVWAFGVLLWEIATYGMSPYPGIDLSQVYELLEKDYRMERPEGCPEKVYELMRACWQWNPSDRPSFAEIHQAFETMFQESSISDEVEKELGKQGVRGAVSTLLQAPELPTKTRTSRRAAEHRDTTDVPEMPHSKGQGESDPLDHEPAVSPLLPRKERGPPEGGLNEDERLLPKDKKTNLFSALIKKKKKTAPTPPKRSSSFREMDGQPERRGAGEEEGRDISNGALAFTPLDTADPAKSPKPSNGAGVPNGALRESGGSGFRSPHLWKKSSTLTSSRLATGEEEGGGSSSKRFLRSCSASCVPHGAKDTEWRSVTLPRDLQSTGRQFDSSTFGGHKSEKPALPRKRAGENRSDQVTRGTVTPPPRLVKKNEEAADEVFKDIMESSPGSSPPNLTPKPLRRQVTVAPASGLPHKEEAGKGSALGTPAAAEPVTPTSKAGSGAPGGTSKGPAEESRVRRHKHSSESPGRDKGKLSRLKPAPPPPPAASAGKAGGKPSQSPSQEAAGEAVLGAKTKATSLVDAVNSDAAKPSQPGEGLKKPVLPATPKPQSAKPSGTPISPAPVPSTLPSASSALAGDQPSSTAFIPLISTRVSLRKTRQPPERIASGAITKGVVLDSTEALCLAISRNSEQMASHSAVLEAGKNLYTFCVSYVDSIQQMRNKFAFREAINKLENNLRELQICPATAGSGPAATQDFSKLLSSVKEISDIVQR

Row | Structure (SMILES) | outcome
1 | O=[N+]([O-])O[C@H]1CO[C@H]2[C@@H]1OC[C@H]2O[N+](=O)[O-] | inactive
2 | Cc1[nH]nc2ccc(-c3cncc(OC[C@@H](N)Cc4c[nH]c5ccccc45)c3)cc12 | inactive
3 | N#Cc1cn([C@@H]2O[C@H](CO)[C@H](O)[C@@H]2O)c2ncnc(N)c12 | inactive
4 | C/C(O)=C(\C#N)C(=O)Nc1cc(Br)ccc1Br | inactive
5 | O=C(NCCCNc1nc(Nc2ccc(N3CCOCC3)cc2)ncc1C1CC1)C1CCC1 | inactive
6 | CCNC(=O)C[C@@H]1N=C(c2ccc(Cl)cc2)c2cc(OC)ccc2-n2c(C)nnc21 | inactive
